Records with an inconclusive call do not appear. The source made the active and inactive calls. Calls follow the shape of the dose curve; as a rule, active = well fitted curve in the direction sought with a large enough effect; inconclusive = small, poorly fitted or top-dose-only effect, or another doubt; inactive = no such curve, though single readings can be large; an effect the other way counts as inactive or inconclusive.
Legend:
[1] = Cellular Toxicity (caspase-3) Mesangial (AID 660); conditions: mesangial cells, normalized: DMSO 0%, 100 µM tamoxifen 100%; at 91.7 µM (top of the series);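 also: combined caspase 3 and 7 activity read by Caspase-Glo luminescence; cells exposed to compound for 16 h before the caspase read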
Summary of the method: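 Caspase 3/7 activation measured by Caspase-Glo 3/7 luminescence (20 min, room temperature) following 16 h exposure of mesangial cells (1000/well); AC50 from Hill-equation fit, normalized to DMSO and 100 uM tamoxifen.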

[2] = Cellular Toxicity (caspase-3) SK-N-SH (AID 661); conditions: SK-N-SH caspase-3 activation, qHTS, DMSO as zero, staurosporine as full; series mostly up to 91.7 µM;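 also: cells exposed to compound for 16 hours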
Summary of the method: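 Caspase 3/7 activation was read by luminogenic substrate cleavage after 16 hour treatment of SK-N-SH cells. Signal was scaled between DMSO and 10 uM staurosporine, and concentration-response data were fitted with the Hill equation for AC50.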

[3] = Cellular Toxicity (caspase-3) H-4-II-E (AID 663); conditions: H-4-II-E rat hepatoma, scaled: DMSO 0%, 100 µM tamoxifen 100%; at 92.2 µM (top of the series);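 also: cells exposed to compound for 16 hr before readout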
Summary of the method: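 H-4-II-E rat hepatoma, 1500 cells/well, 5 hr settle at 37 °C; compound 16 hr, 37 °C, complete medium; Caspase-Glo 3/7, 20 min RT; luminescence. DMSO = 0%, 100 uM tamoxifen = 100%; Hill-equation AC50.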

[4] = Cellular Toxicity (caspase-3) N2a (AID 665); conditions: N2a cells, luminescence, normalized: DMSO 0%, 10 µM staurosporine 100%; series mostly up to 92.2 µM;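 also: compound exposure lasted 16 h at 37 °C before readout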
Summary of the method: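 Caspase-3/7 activation measured as luminescence from Caspase-Glo reagent (1 h, room temperature) after 16 h compound exposure of mouse N2a cells. AC50 values from Hill-equation concentration-response, scaled between DMSO and 10 uM staurosporine.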

[5] = Cellular Toxicity (caspase-3) NIH 3T3 (AID 666); conditions: NIH 3T3 caspase-3 activation, apoptosis/toxicity, 0% DMSO, 100% is 100 µM tamoxifen; series mostly up to 92.2 µM;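 also: caspase signal read after 16 h compound exposure; 0% = DMSO basal and 100% = 100 µM tamoxifen stimulation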
Summary of the method: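 Caspase-Glo 3/7 luminescence reported caspase activation in 1000 NIH 3T3 cells/well after 16 h compound exposure at 37 C. DMSO set basal and 100 uM tamoxifen set 100% stimulation; concentration-response modeled with the Hill equation for AC50.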

[6] = Cellular Toxicity (caspase-3) Renal Proximal Tubule (AID 667); conditions: renal proximal tubule cells, primary cells freshly taken from rat; Potency: caspase-3 activation; series mostly up to 91.7 µM;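 also: cells exposed to compound for 16 hours at 37 °C before detection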
Summary of the method: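 AC50 derived by standard Hill fit of concentration-response data, normalized between DMSO basal and 10 uM staurosporine as 100% stimulation. Cells: primary rat kidney proximal tubule, 16 h treatment at 37 °C.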

[7] = target: Cytochrome P450 3A4 (Homo sapiens) (UniProt P08684); assay: qHTS Assay for Inhibitors and Substrates of Cytochrome P450 3A4 (AID 884); conditions: recombinant CYP3A4, Luciferin-PPXE luminescence; series mostly up to 57.1 µM; also: % is scaled to controls: 0 for no effect and ±100 for the full control effect; nearly all actives have a fitted effect of over 50% in size
Chain of Cytochrome P450 3A4 (Homo sapiens) (P08684 whole entry, looked up): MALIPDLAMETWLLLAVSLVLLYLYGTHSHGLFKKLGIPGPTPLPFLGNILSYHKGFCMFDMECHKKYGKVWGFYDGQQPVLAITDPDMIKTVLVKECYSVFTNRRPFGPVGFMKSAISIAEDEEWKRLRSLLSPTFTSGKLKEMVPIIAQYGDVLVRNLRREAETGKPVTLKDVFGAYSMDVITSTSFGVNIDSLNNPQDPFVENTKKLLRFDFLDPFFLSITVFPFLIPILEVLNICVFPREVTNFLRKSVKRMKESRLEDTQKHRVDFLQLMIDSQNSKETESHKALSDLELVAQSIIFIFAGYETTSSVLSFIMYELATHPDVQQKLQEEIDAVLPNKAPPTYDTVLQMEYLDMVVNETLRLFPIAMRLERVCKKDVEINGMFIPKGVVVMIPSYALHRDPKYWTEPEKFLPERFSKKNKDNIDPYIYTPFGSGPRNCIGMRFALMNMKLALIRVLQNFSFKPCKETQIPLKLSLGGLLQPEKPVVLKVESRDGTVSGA
Summary of the method: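 Luminescent readout of luciferin produced by CYP3A4 (20 nM) dealkylation of Luciferin-PPXE, 25 uM (its KM). NADPH-driven reaction ran 60 min at RT after 10 min compound preincubation; data scaled to 57 uM ketoconazole as 100% inhibition.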

[8] = Cell Viability - LYMP2-001 (AID 921); conditions: LYMP2-001 lymphoblastoid cell viability; series mostly up to 92.2 µM;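 also: 0% = DMSO only and full inhibition = tetraoctylammonium bromide control wells; nearly all actives have a fitted effect of over 70% in size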
Summary of the method: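 Steps: seed 2500 lymphoblastoid cells/well; 5 hr, 37 C; add compound; 24 hr, 37 C; CellTiter-Glo reagent, 30 min room temperature; read luminescence. Concentration-response modeled by Hill equation for AC50.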

[9] = MultiTox-Fluor Cytotoxicity Assay - LYMP1-001 - Dead Cells (AID 946); conditions: LYMP1-001 lymphoblastoid cells, dead-cell protease fluorescence; series mostly up to 92.2 µM;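 also: 0% = DMSO and 100% = tetraoctylammonium bromide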
Summary of the method: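 AC50 from Hill fit of concentration-response; data normalized to DMSO (basal) and 15 uM tetraoctylammonium bromide (100%). LYMP1-001 lymphoblastoid cells, 2500/well, 16 hr compound at 37 C; dead-cell protease fluorescence, Ex/Em 485/520.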

[10] = MultiTox-Fluor Cytotoxicity Assay - LYMP1-001 - Live Cells (AID 947); conditions: LYMP1-001 lymphoblastoid cells, live-cell protease fluorescence viability; series mostly up to 92.2 µM;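 also: 0% = DMSO only and full inhibition = tetraoctylammonium bromide control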
[11] = Cell Viability - LYMP1-002 - Assay at 16 hr (AID 948); conditions: LYMP1-002 lymphoblastoid cell viability; series mostly up to 92.2 µM;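 also: 0% = DMSO alone and full effect = 92 µM tetraoctylammonium bromide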
Summary of the method: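 Seed 2500 LYMP1-002 cells per well in complete medium and hold 5 hr at 37 C. Add compound across a concentration series and incubate 16 hr at 37 C. Add CellTiter-Glo, wait 30 min at room temperature, read luminescence.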

[12] = MultiTox-Fluor Cytotoxicity Assay - LYMP1-002 - Live Cells (AID 955); conditions: LYMP1-002 lymphoblastoid live-cell protease fluorescence viability; series mostly up to 46.1 µM;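 also: cells exposed to compound for 16 hours; % is scaled to controls: 0 for no effect and ±100 for the full control effect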
Summary of the method: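 After 16 h compound exposure at 37 C, live LYMP1-002 lymphoblastoid cells (2500/well) were quantified by cleavage of cell-permeant GF-AFC substrate, read at 405/510 nm after 60 min. Concentration-response fitted with Hill equation for AC50.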

[13] = MultiTox-Fluor Cytotoxicity Assay - LYMP1-002 - Dead Cells (AID 960); conditions: LYMP1-002 lymphoblastoid cells, dead-cell protease fluorescence; series mostly up to 46.1 µM;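 also: 0% = DMSO and 100% = tetraoctylammonium bromide; nearly all actives have a fitted effect of over 60% in size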
Summary of the method: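 Dead-cell fluorescence (Ex/Em 485/520) after 16 h compound exposure at 37 C of LYMP1-002 lymphoblastoid cells in complete medium; AC50 by Hill equation, with data scaled between DMSO and 15 uM tetraoctylammonium bromide.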

[14] = MultiTox-Fluor Cytotoxicity Assay - LYMP1-003 - Dead Cells (AID 961); conditions: LYMP1-003 lymphoblastoid cells, dead-cell protease fluorescence; series mostly up to 92.2 µM;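 also: 0% = DMSO and 100% = tetraoctylammonium bromide; nearly all actives have a fitted effect of over 70% in size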
Summary of the method: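 Human lymphoblastoid LYMP1-003 cells (2500/well) were treated with compounds for 16 hr at 37 C in complete medium. Dead-cell protease release was read by bis-AAF-R110 fluorescence (Ex/Em 485/520). AC50 came from Hill fits, normalized to DMSO and 15 uM tetraoctylammonium bromide.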

[15] = MultiTox-Fluor Cytotoxicity Assay - LYMP1-003 - Live Cells (AID 962); conditions: LYMP1-003 lymphoblastoid cells, MultiTox-Fluor live-cell protease fluorescence; series mostly up to 92.2 µM;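 also: cells exposed to compound for 16 hours at 37 °C; 0% = DMSO only and full loss = 92 µM tetraoctylammonium bromide; cytotoxic hits lower the live-cell protease signal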
Summary of the method: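 Live-cell protease activity (GF-AFC substrate, 405/510 nm, 60 min at room temperature) after 16 h, 37 C compound exposure of human lymphoblastoid LYMP1-003 cells; concentration-response fitted to the Hill equation for AC50.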

[16] = Cell Viability - LYMP1-003 - Assay at 24 hr (AID 963); conditions: LYMP1-003 lymphoblastoid cell viability; series mostly up to 92.2 µM;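 also: plate controls were DMSO only for no effect and tetraoctylammonium bromide positive control for full effect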
Summary of the method: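 Concentration-response qHTS: ATP loss measured by CellTiter-Glo luminescence after 24 h compound exposure at 37 C. Cells were LYMP1-003 human lymphoblastoid, 2500 per well. AC50 derived via standard Hill equation modeling.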

[17] = Cell Viability - LYMP1-003 - Assay at 40 hr (AID 964); conditions: LYMP1-003 lymphoblastoid viability; series mostly up to 92.2 µM; also: % is scaled to controls: 0 for no effect and ±100 for the full control effect; nearly all actives have a fitted effect of over 60% in size
Summary of the method: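 Viability is taken as cellular ATP, read by CellTiter-Glo luminescence after 40 h of compound exposure at 37 C. Cells: human lymphoblastoid line LYMP1-003 at 2500/well; AC50 values derived by Hill-equation fitting of concentration-response data.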

[18] = Cell Viability - LYMP2-003 (AID 965); conditions: LYMP2-003 lymphoblastoid cell viability; series mostly up to 92.2 µM;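 also: cells exposed to compounds for 24 h before reading; 0% = DMSO only and full effect = 92 µM tetraoctylammonium bromide; nearly all actives have a fitted effect of over 50% in size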
Summary of the method: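 Seed 2500 lymphoblastoid cells/well; incubate 5 hr, 37 C; add compounds; incubate 24 hr, 37 C; add CellTiter-Glo, 30 min RT; read luminescence. AC50 from Hill fit.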

[19] = Cellular Toxicity (caspase-3) Hek293 (AID 664); conditions: HEK293 caspase-3 activation, DMSO = 0%, 100 µM tamoxifen = 100%; at 92.2 µM (top of the series);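 also: cells exposed to compound for 16 h at 37 °C before readout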
Summary of the method: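 Concentration-response qHTS: caspase 3/7 activation measured by luminescent aminoluciferin substrate cleavage after 16 h compound exposure of Hek 293 cells. AC50 from Hill equation, with DMSO as basal and 100 uM tamoxifen as 100%.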

O=C(O)c1ccccc1C(=O)O
inactive: caspase-3 activation [1] 1.74% | outcome [2] | caspase-3 activation [3] -0.105% | outcome [4] | outcome [5] | Potency [6] | Potency [7] | Potency [8] | outcome [9] | outcome [10] | outcome [11] | outcome [12] | outcome [13] | Potency [14] | Potency [15] | Potency [16] | Potency [17] | Potency [18]

Cc1ccc(C)c(N)c1
inactive: caspase-3 activation [1] 1.89% | outcome [2] | caspase-3 activation [3] 3.4% | outcome [4] | outcome [5] | Potency [7] | Potency [8] | outcome [9] | outcome [11] | outcome [12] | outcome [13] | Potency [14] | Potency [15] | Potency [16] | Potency [17] | Potency [18]

O=C1OC(=O)c2cc([N+](=O)[O-])ccc21
inactive: caspase-3 activation [1] -0.00553% | outcome [2] | caspase-3 activation [3] -0.24% | outcome [4] | outcome [5] | Potency [6] | Potency [7] | Potency [8] | outcome [9] | outcome [10] | outcome [11] | outcome [12] | outcome [13] | Potency [14] | Potency [15] | Potency [16] | Potency [17] | Potency [18]

Nc1ccccc1[N+](=O)[O-]
inactive: caspase-3 activation [1] -0.609% | outcome [2] | caspase-3 activation [3] 1.23% | outcome [4] | outcome [5] | Potency [6] | Potency [8] | outcome [9] | outcome [10] | outcome [11] | outcome [12] | outcome [13] | Potency [14] | Potency [15] | Potency [16] | Potency [17]

CCN(Cc1ccccc1)c1ccccc1
inactive: caspase-3 activation [1] -0.109% | outcome [2] | caspase-3 activation [3] 0.0577% | outcome [4] | outcome [5] | Potency [6] | Potency [7] | Potency [8] | outcome [9] | outcome [10] | outcome [11] | outcome [12] | outcome [13] | Potency [14] | Potency [15] | Potency [16] | Potency [17]

CO[Si](CCCNCCC[Si](OC)(OC)OC)(OC)OC
inactive: caspase-3 activation [1] 0.876% | outcome [2] | caspase-3 activation [3] 0.962% | outcome [4] | outcome [5] | Potency [6] | Potency [7] | Potency [8] | outcome [9] | outcome [10] | outcome [11] | outcome [12] | Potency [14] | Potency [15] | Potency [16] | Potency [17]

CC(C)=C1CCC(C)CC1=O (stereo not given)
inactive: caspase-3 activation [1] 0.404% | outcome [2] | outcome [4] | outcome [5] | Potency [6] | Potency [7] | Potency [8] | outcome [9] | outcome [10] | outcome [11] | outcome [12] | outcome [13] | Potency [14] | Potency [15] | Potency [16] | Potency [17] | Potency [18]

O=Cc1ccc(C(=O)O)cc1
inactive: caspase-3 activation [1] 0.146% | outcome [2] | caspase-3 activation [19] -1.79% | outcome [4] | outcome [5] | Potency [6] | Potency [7] | Potency [8] | outcome [9] | outcome [10] | outcome [11] | outcome [12] | Potency [14] | Potency [15] | Potency [16] | Potency [17] | Potency [18]

O=[N+]([O-])c1ccccc1CCO
inactive: caspase-3 activation [1] -1.29% | outcome [2] | caspase-3 activation [19] -0.925% | outcome [4] | outcome [5] | Potency [6] | Potency [7] | Potency [8] | outcome [9] | outcome [10] | outcome [11] | outcome [12] | outcome [13] | Potency [14] | Potency [15] | Potency [16] | Potency [18]

C=Cc1ccccc1C=C
inactive: caspase-3 activation [1] 0.384% | outcome [2] | caspase-3 activation [19] 1.48% | outcome [4] | outcome [5] | Potency [6] | Potency [7] | Potency [8] | outcome [9] | outcome [11] | outcome [12] | outcome [13] | Potency [14] | Potency [15] | Potency [17] | Potency [18]

CCOC(=O)OCC
inactive: caspase-3 activation [1] -0.584% | outcome [2] | caspase-3 activation [19] -2.59% | outcome [4] | outcome [5] | Potency [6] | Potency [8] | outcome [9] | outcome [10] | outcome [11] | outcome [12] | outcome [13] | Potency [14] | Potency [15] | Potency [16] | Potency [17] | Potency [18]

— PubChem BioAssay (NCATS)
